# p53null 32C kill = kills p53 null cells at the permissive temperature. H1299-neo p53 null cells, ATP luminescence, 24 h, 32C. Potency, µM (titrated, usually from 46.1 µM), actives largely listed as cytotoxic. hit rate 0.62% among 55,000. AID 903; also: nearly all actives have a fitted effect of over 55% in size
#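 ATP-content luminescence in p53-null H1299-neo cells after 24 h compound exposure (up to 46 uM) at 32C permissive temperature; 0% and 100% killing set by DMSO and 100 uM tamoxifen; Hill-equation AC50.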
# pS6 MEF inh = mTORC1 pathway inhibition measured by phospho-rpS6 | Tsc2-/- p53-/- MEF, phospho-rpS6 immunofluorescence/PI, 24 h | Potency, µM (highest dose often 38.3 µM), actives largely listed as inhibitors | hit rate 0.78% among 44,000 | AID 493208; also: nearly all actives have a fitted effect of over 50% in size
#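 Read-out: phospho-S6 Alexa-488 intensity over PI intensity per well, scored as % active cells using thresholds from rapamycin (7.5 nM) and DMSO controls. Tsc2-/-, p53-/- MEFs exposed to compound for 24 h; PI cell count recorded as viability.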
# PMP22 txn prim = PMP22 gene transcription modulation. S16 Pmp22-F2sN Schwann cells, FLuc/NLuc coincidence luminescence, 24 h. Potency, µM (top dose mostly 57.5 µM), most hits filed as inhibitors. hit rate 2% among 43,000. AID 1508649; active = clear falling dose curves in both reporters; inconclusive = both reporters move, but less clearly or upward; inactive = either reporter flat; the % is the NLuc reporter signal
#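 Reporter cells (S16 Pmp22-F2sN, 500–1,000 per well) exposed to compounds for 24 h, 37C, 5% CO2; lysis with FLuc read after 10 min, then Stop&Glo and NLuc read after 10 min.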
# p53null 39C kill = kills p53 null cells at the nonpermissive temperature | H1299 p53-null (neo) cells, 39C, ATPlite viability, 24 h | Potency, µM (doses to about 46.1 µM), usual class: cytotoxic | hit rate 0.97% among 55,000; also: nearly all actives have a fitted effect of over 50% in size
#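 Following overnight plating at 37C (600 cells/well), H1299-neo or H1299-p53A138V cells are dosed up to 46 uM. Incubation lasts 24 hr at 39C before ATP detection.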
# OvCa metastasis = inhibitors of ovarian cancer cell adhesion and invasion in omental model. hit rate 0.1% among 46,000. Potency, µM (series often up to 45.8 µM), most hits filed as inhibitors. SKOV3ip1-GFP adhesion/invasion on 3D omental model, fluorescence; also: nearly all actives have a fitted effect of over 65% in size
#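 Adhesion/invasion was scored as fixed GFP-labeled SKOV3ip1 cell counts (488/509 nm), normalized to DMSO and tomatine controls. Cancer cells in serum-free medium, with four compound doses (0.36-46 umol/L), sat 2 hr at RT then 16 hr at 37 C on a 48 hr fibroblast/mesothelial/ECM culture.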
# S16 F2sN tox = cytotoxicity in S16 Pmp22-F2sN Schwann cells | S16 Pmp22-F2sN Schwann cells (luciferase reporters placed in the Pmp22 gene) viability, CellTiter-Glo, 24 h | Potency, µM (top dose mostly 57.5 µM), usual class: cytotoxic | hit rate 0.48% among 43,000; also: nearly all actives have a fitted effect of over 65% in size
#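 S16 Schwann cells carrying the Pmp22-F2sN reporter, seeded in 1536-well format, were exposed to library compounds for 24 h at 37C. Viability was read as CellTiter-Glo luminescence after 15 min at room temperature.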
# A number is an active result; . = inactive; ? = inconclusive; / = not tested or not shown. The list is not random: actives were taken first. Their share in the collection is about 3.1%. Unless noted, calls follow the shape of the dose curve; as a rule, active = well fitted curve in the direction sought with a large enough effect; inconclusive = small, poorly fitted or top-dose-only effect, or another doubt; inactive = no such curve, though single readings can be large; an effect the other way counts as inactive or inconclusive.
SMILES,p53null 32C kill,pS6 MEF inh,PMP22 txn prim,p53null 39C kill,OvCa metastasis,S16 F2sN tox
COc1ccc2c(Sc3ccc(C)cc3)c(C(=O)NCCc3ccccc3)[nH]c2c1,.,.,?,.,?,.
CSc1n[nH]c(NCc2ccc(C)cc2)n1,20µM,/,/,11µM,/,/
CCOc1ccc(/C=C/C(=O)Nc2ccc3nc(N(CC)CC)cc(C)c3c2)cc1OC,.,13µM,?,.,?,?
CCCNC(=O)c1ccc(-n2c(-c3ccccc3)cc3c2CCCCC3)cc1,.,.,?,.,?,.
CCCN1C(C(=O)c2ccccc2)=C(OC(=O)COc2ccc(C)cc2)c2ccccc2S1(=O)=O,.,.,?,32µM,.,.
COCCNC(=O)CSc1nnc(NC(=O)Nc2ccc(C)cc2)s1,13µM,.,.,.,.,.
Cc1ccc(-c2cn3c(n2)sc2cc(C(=O)NCCCN4CCCCCC4)ccc23)cc1,.,.,?,.,?,?
CCc1ccc(S(=O)(=O)Nc2cccc(-c3ccc(N4CCC(C)CC4)nn3)c2)s1,10µM,.,/,13µM,.,/
Cc1c(C(=O)NCc2ccccc2)sc2nc[nH]c(=O)c12,.,.,.,.,.,.
CC1(O)CC(c2nc(-c3ccc4ccc(-c5ccccc5)nc4c3)c3c(N)nccn23)C1 (centres undefined),/,/,/,/,.,/
O=C(CSc1nnc(-c2ccc([N+](=O)[O-])cc2)o1)Nc1ccccc1,?,.,.,6.3µM,.,.
C[C@H](CCC(=O)O)[C@H]1CC[C@H]2[C@@H]3[C@H](O)C[C@@H]4C[C@H](O)CC[C@]4(C)[C@@H]3CC[C@]12C,/,/,/,/,.,/
Cc1ccc(CSc2nc3ccncc3n2Cc2nc(-c3ccccc3C)oc2C)cc1,7.9µM,.,?,6.3µM,.,?
COc1ccccc1N1CCN(C(=O)c2ccc(Nc3nc4ccccc4n4nnnc34)cc2)CC1,.,.,?,.,.,3.5µM
Cc1ccc(-n2ncc3c(N4CCCCCC4)ncnc32)cc1C,10µM,.,.,.,.,.
COc1ccc(CSc2nc3ccncc3n2Cc2nc(-c3ccc(OC)c(OC)c3)oc2C)cc1,13µM,.,.,?,.,.
COc1ccc(NC(=O)c2nnn(CC(=O)Nc3ccc(C)c(C)c3)c2N)cc1OC,.,.,.,.,.,.
CCCCCCCCCCCCc1ccc(S(=O)(=O)Nc2nncs2)cc1,/,/,/,/,.,/
COCCCNC(=O)c1[nH]c2cc(OC)ccc2c1Sc1ccc(C)cc1,.,.,/,16µM,.,.
O=C(CSc1nc2ccsc2c(=O)n1-c1ccc(Cl)cc1)NCc1ccc(Cl)cc1,.,.,?,.,.,.
CCS(=O)(=O)c1ncc(Cl)c(C(=O)Nc2c(C(=O)Nc3cccc(C)c3)oc3ccccc23)n1,?,?,3.2µM,?,.,2.2µM
Cc1cc(Nc2cccc(C(F)(F)F)c2)nc2ccc(NC(=O)c3cccc(Cl)c3)cc12,.,?,?,13µM,.,.
C[C@]12CC[C@H](O)CC1=CC[C@@H]1[C@H]2CC[C@]2(C)C(c3cccnc3)=CC[C@H]12,/,/,/,/,.,/
O=C(Nc1ccc2c(c1)CCC2)c1ccc(F)cc1,10µM,/,/,.,/,/
Cc1cc(C(=O)N2CCN(c3cccc(Cl)c3)CC2)n(-c2ccccc2)n1,/,/,/,/,.,/
O=C(CSc1nc2c(oc3ccccc32)c(=O)[nH]1)Nc1cccc(Cl)c1,10µM,.,?,10µM,.,.
CN(C)S(=O)(=O)c1ccc2c(c1)C(=Cc1cc3c([nH]1)CCCC3)C(=O)N2,/,/,/,/,.,/
COCC(=O)NCC=Cc1ccc2ncnc(Nc3ccc(Oc4ccc(C)nc4)c(C)c3)c2c1,/,/,/,/,.,/
Cc1ccc(Cl)cc1N1CCN(C(=O)c2ccc(CS(=O)c3ccccc3)o2)CC1 (centres undefined),.,?,10.3µM,.,.,?
